Source: paper PMC5540273 (PLoS ONE, 2017)

What follows are compounds tested on FGFR1. Settings: concentration: 1 μM,replicates: in singlicate; n = 1.
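Also: KINOMEscan kinase panel screen.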

Row | Compound | %Inh
1 | C=CC(=O)Nc1cc2c(Nc3ccc(F)c(Cl)c3)ncnc2cc1OCCCN1CCOCC1 [GW781483] | 0%
2 | CC(C)Nc1cc(-c2ccc3c(N)n[nH]c3c2)nc(N)n1 [GSK2221681] | 20%
3 | COc1ccc(C[C@@H](CN)NC(=O)c2cc(Br)c(-c3ccnc4[nH]ccc34)s2)cc1.Cl.Cl [GSK1389063] | 95.8%
4 | Cc1occc1-c1nc(N)c(OC[C@@H](N)Cc2c[nH]c3ccccc23)cc1-c1cc2c(C)n[nH]c2cn1 [GSK1660450] | 49%
5 | Cc1ccc2c(-c3ccncc3)c(-c3ccc(F)cc3)nn2c1.Cl [GW461484] | 14%
6 | O=C(NCCCN1CCOC1=O)c1cnc(NCc2cc(Cl)ccc2Cl)nc1NC1CCCC1 | 10%
7 | Cc1n[nH]c2ccc(-c3cc(OC[C@@H](N)Cc4ccccc4)cnc3-c3ccoc3)cc12.O=C(O)C(F)(F)F.O=C(O)C(F)(F)F [GSK507358] | 0%
8 | Cc1cc2cn[nH]c2cc1-c1cccc2c(N)c(C(N)=O)nnc12 | 35%
9 | NC(=O)c1cc(-c2ccccc2)cc2c(C3CCNCC3)c[nH]c12 [GSK301362] | 32%
10 | CC(C)N1C(=O)Cc2cc(Nc3ncc(C(F)(F)F)c(NCc4cccc(S(C)(=O)=O)c4)n3)ccc21 | 38%
11 | O=C(NCCNc1ccnc(NCc2ccc(F)cc2)n1)c1cc2ccccc2s1 [GSK1379944] | 6%
12 | Nc1nc(Nc2ccccc2)cc(-c2ccc3c(N)n[nH]c3c2)n1 [GSK2225749] | 17%
13 | CCN(CC)CCCCNc1ncc2cc(-c3c(Cl)cccc3Cl)c(NC(=O)NC(C)(C)C)nc2n1 | 98.6%
14 | Cc1cc(C(=O)Nc2ccc(Oc3ccc4nc(NC(=O)C5CC5)cn4n3)cc2)nn1-c1ccccc1 | 21%
15 | CN(C)CC(O)COc1ccc(Nc2nccc(-c3cnn4nc(N5CCOCC5)ccc34)n2)cc1 (stereo not shown) [GW767488] | 2%
16 | Cl.Cl.Nc1nc(-c2ccc3c(N)n[nH]c3c2)cc(N2CCCC(NC(=O)c3ccccc3)C2)n1 (stereo not shown) [GSK2286775] | 0%
17 | CN(C)CCOc1ccc(-c2cc(-c3c[nH]nc3-c3ccccn3)ccn2)cc1 [GW835314] | 47%
18 | C[C@@H]1CCN(C(=O)CC#N)C[C@@H]1N(C)c1ncnc2[nH]ccc12 | 0%
19 | Cl.Cl.NC[C@H](CC1CCCCC1)NC(=O)c1cc(Br)c(-c2ccnc3[nH]ccc23)s1 [GSK1581427] | 35%
20 | Cl.Cl.NC[C@H](Cc1ccc(C(F)(F)F)cc1)NC(=O)c1cc(Br)c(-c2ccnc3[nH]ccc23)s1 [GSK1487252] | 14%
21 | Cl.Oc1cc(-c2nc(-c3ccccc3)[nH]c2-c2ccncc2)ccc1Cl [SB-386023] | 6%
22 | C[C@H]1Oc2cc(cnc2N)-c2c(nn(C)c2C#N)CN(C)C(=O)c2ccc(F)cc21 | 12%
23 | C[C@@H](Oc1cc(-c2cnn(C3CCNCC3)c2)cnc1N)c1c(Cl)ccc(F)c1Cl | 22%
24 | CCn1c(-c2nonc2N)nc2c(C#CC(C)(C)O)nc(OCCN)cc21.Cl.Cl [GSK902056] | 0%
25 | CCN(CC)CCOc1ccc(Nc2ncc3cc(-c4c(Cl)cccc4Cl)c(=O)n(C)c3n2)cc1 [SB-601273] | 99.9%

The compounds below were run on FGFR2. Settings: concentration: 1 μM,replicates: in singlicate; n = 1.

Row | Compound | %Inh
26 | C=CC(=O)Nc1cc2c(Nc3ccc(F)c(Cl)c3)ncnc2cc1OCCCN1CCOCC1 [GW781483] | 0%
27 | CC(C)Nc1cc(-c2ccc3c(N)n[nH]c3c2)nc(N)n1 [GSK2221681] | 0%
28 | COc1ccc(C[C@@H](CN)NC(=O)c2cc(Br)c(-c3ccnc4[nH]ccc34)s2)cc1.Cl.Cl [GSK1389063] | 83%
29 | Cc1occc1-c1nc(N)c(OC[C@@H](N)Cc2c[nH]c3ccccc23)cc1-c1cc2c(C)n[nH]c2cn1 [GSK1660450] | 4%
30 | Cc1ccc2c(-c3ccncc3)c(-c3ccc(F)cc3)nn2c1.Cl [GW461484] | 12%
31 | O=C(NCCCN1CCOC1=O)c1cnc(NCc2cc(Cl)ccc2Cl)nc1NC1CCCC1 | 24%
32 | Cc1n[nH]c2ccc(-c3cc(OC[C@@H](N)Cc4ccccc4)cnc3-c3ccoc3)cc12.O=C(O)C(F)(F)F.O=C(O)C(F)(F)F [GSK507358] | 0%
33 | Cc1cc2cn[nH]c2cc1-c1cccc2c(N)c(C(N)=O)nnc12 | 0%
34 | NC(=O)c1cc(-c2ccccc2)cc2c(C3CCNCC3)c[nH]c12 [GSK301362] | 19%
35 | Cc1ccc(-n2nc(C(C)(C)C)cc2NC(=O)Nc2ccc(OCCN3CCOCC3)c3ccccc23)cc1 [GW839464] | 2%
36 | CC(C)N1C(=O)Cc2cc(Nc3ncc(C(F)(F)F)c(NCc4cccc(S(C)(=O)=O)c4)n3)ccc21 | 52%
37 | O=C(NCCNc1ccnc(NCc2ccc(F)cc2)n1)c1cc2ccccc2s1 [GSK1379944] | 10%
38 | CNC(=O)c1ccccc1Sc1ccc2c(/C=C/c3ccccn3)n[nH]c2c1 | 86%
39 | Nc1nc(Nc2ccccc2)cc(-c2ccc3c(N)n[nH]c3c2)n1 [GSK2225749] | 10%
40 | CCN(CC)CCCCNc1ncc2cc(-c3c(Cl)cccc3Cl)c(NC(=O)NC(C)(C)C)nc2n1 | 96.4%
41 | Cc1cc(C(=O)Nc2ccc(Oc3ccc4nc(NC(=O)C5CC5)cn4n3)cc2)nn1-c1ccccc1 | 28%
42 | CN(C)CC(O)COc1ccc(Nc2nccc(-c3cnn4nc(N5CCOCC5)ccc34)n2)cc1 (stereo not shown) [GW767488] | 6%
43 | Cl.Cl.Nc1nc(-c2ccc3c(N)n[nH]c3c2)cc(N2CCCC(NC(=O)c3ccccc3)C2)n1 (stereo not shown) [GSK2286775] | 0%
44 | CN(C)CCOc1ccc(-c2cc(-c3c[nH]nc3-c3ccccn3)ccn2)cc1 [GW835314] | 17%
45 | C[C@@H]1CCN(C(=O)CC#N)C[C@@H]1N(C)c1ncnc2[nH]ccc12 | 0%
46 | Cl.Cl.NC[C@H](CC1CCCCC1)NC(=O)c1cc(Br)c(-c2ccnc3[nH]ccc23)s1 [GSK1581427] | 18%
47 | Cl.Cl.NC[C@H](Cc1ccc(C(F)(F)F)cc1)NC(=O)c1cc(Br)c(-c2ccnc3[nH]ccc23)s1 [GSK1487252] | 17%
48 | Cl.Oc1cc(-c2nc(-c3ccccc3)[nH]c2-c2ccncc2)ccc1Cl [SB-386023] | 2%
49 | C[C@H]1Oc2cc(cnc2N)-c2c(nn(C)c2C#N)CN(C)C(=O)c2ccc(F)cc21 | 26%
50 | C[C@@H](Oc1cc(-c2cnn(C3CCNCC3)c2)cnc1N)c1c(Cl)ccc(F)c1Cl | 0%
51 | CCn1c(-c2nonc2N)nc2c(C#CC(C)(C)O)nc(OCCN)cc21.Cl.Cl [GSK902056] | 100%
52 | CCN(CC)CCOc1ccc(Nc2ncc3cc(-c4c(Cl)cccc4Cl)c(=O)n(C)c3n2)cc1 [SB-601273] | 100%
